According to PubChem BioAssay AID1159580 (chemical genetic matrix, 2015):
Values joined by “and” are separate entries in the source; they are usually repeats but may differ in a detail not shown here. Equal values may be shown once. Among all 5,500 compounds or so, about 2,000 (36%) were called active. Another 18% or so got no clear call; they are omitted. No stated cut-off is given here; in the data, active means normalized growth mostly below about 0.91 (no sharp cut-off); inconclusive means no clear call, values can overlap the other calls; inactive means mostly above about 0.92. The list shows a part of the results.

Assay: chemical genetic growth profiling, strain panel (AID 1159580);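 further: tested at 20 µM; growth read once vehicle control cultures reached saturation at 30 °C; 1 = growth at the plate median or of vehicle wells; lower values mean less growth of the strain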
Details: S. cerevisiae deletion strains, growth OD

Measured: normalized growth

CO[C@@]1(NC(=O)Cc2cccs2)C(=O)N2C(C(=O)O)=C(COC(N)=O)CS[C@@H]21
inactive: locus YAL013W, strain DEP1, active compounds read low 1 | locus YAL021C, strain ccr4, active compounds read low 0.939 | locus YAL026C, strain drs2, active compounds read low 0.969 | locus YAL030W, strain snc1, active compounds read low 0.982 | locus YBL061C, strain skt5, active compounds read low 0.97 | locus YBR009C, strain hhf1, active compounds read low 1.02 | locus YBR021W, strain FUR4, active compounds read low 1.01 | locus YBR023C, strain chs3, active compounds read low 0.971 | locus YBR171W, strain sec66, active compounds read low 0.968 | locus YBR229C, strain ROT2, active compounds read low 1.01 | locus YBR231C, strain swc5, active compounds read low 1.03 | locus YBR279W, strain paf1, active compounds read low 0.972 | locus YCL011C, strain gbp2, active compounds read low 0.976 | locus YCL016C, strain dcc1, active compounds read low 0.955 | locus YCL029C, strain bik1, active compounds read low 0.995 | locus YCL069W, strain vba3, active compounds read low 0.989 | locus YCR088W, strain abp1, active compounds read low 0.975 | locus YDL005C, strain med2, active compounds read low 0.981 | locus YDL035C, strain GPR1, active compounds read low 1.01 | locus YDL040C, strain nat1, active compounds read low 0.981 | locus YDL074C, strain BRE1, active compounds read low 1.02 | locus YDL101C, strain DUN1, active compounds read low 1.01 | locus YDL134C, strain PPH21, active compounds read low 1 | locus YDL185W, strain tfp1, active compounds read low 0.994 | locus YDL192W, strain arf1, active compounds read low 1 | locus YDR001C, strain nth1, active compounds read low 0.971 | locus YDR069C, strain doa4, active compounds read low 0.963 | locus YDR101C, strain arx1, active compounds read low 0.984 | locus YDR137W, strain rgp1, active compounds read low 0.94 | locus YDR150W, strain NUM1, active compounds read low 1.01 | locus YDR159W, strain sac3, active compounds read low 0.943 | locus YDR162C, strain NBP2, active compounds read low 1 | locus YDR195W, strain ref2 0.98 | locus YDR297W, strain sur2, active compounds read low 0.998 | locus YDR318W, strain mcm21, active compounds read low 0.992 | locus YDR334W, strain swr1, active compounds read low 0.97 | locus YDR335W, strain msn5, active compounds read low 0.955 | locus YDR388W, active compounds read low 0.99 | locus YDR392W, strain spt3, active compounds read low 0.838 | locus YDR502C, strain sam2, active compounds read low 0.991 | locus YEL003W, strain gim4, active compounds read low 0.983 | locus YEL037C, strain rad23, active compounds read low 0.97 | locus YEL061C, strain CIN8 (second series), active compounds read low 0.976 | locus YEL061C, strain CIN8, active compounds read low 1.01 | locus YER015W, strain faa2, active compounds read low 0.99 | locus YER016W, strain bim1, active compounds read low 0.949 | locus YER110C, active compounds read low 0.997 | locus YER111C, strain swi4, active compounds read low 0.96 | locus YER155C, strain BEM2 (second series), active compounds read low 0.977 | locus YER155C, strain BEM2, active compounds read low 1 | locus YER167W, strain BCK2, active compounds read low 1 | locus YFR010W, strain ubp6, active compounds read low 1.01 | locus YGL078C, strain dbp3, active compounds read low 0.986 | locus YGL086W, strain mad1, active compounds read low 0.987 | locus YGL167C, strain pmr1, active compounds read low 0.978 | locus YGL173C, strain kem1, active compounds read low 0.987 | locus YGL227W, strain vid30, active compounds read low 0.98 | locus YGL240W, strain doc1, active compounds read low 1 | locus YGL248W, strain PDE1, active compounds read low 1.01 | locus YGL253W, strain hxk2, active compounds read low 0.978 | locus YGR078C, strain PAC10, active compounds read low 1.01 | locus YGR135W, strain pre9, active compounds read low 0.989 | locus YGR252W, strain gcn5, active compounds read low 0.982 | locus YHR013C, strain ard1, active compounds read low 0.935 | locus YHR027C, strain rpn1, active compounds read low 1.01 | locus YHR030C, strain SLT2, active compounds read low 1.01 and 1.08 | locus YHR079C, strain IRE1 (second series), active compounds read low 0.995 | locus YHR079C, strain IRE1, active compounds read low 1.08 | locus YHR094C, strain hxt1, active compounds read low 0.984 | locus YHR129C, strain ARP1, active compounds read low 1 | locus YHR142W, strain chs7, active compounds read low 0.936 | locus YHR200W, strain rpn10, active compounds read low 0.994 | locus YIL066C, strain RNR3, active compounds read low 1.01 | locus YIL073C, strain SPO22, active compounds read low 1.01 | locus YIL125W, strain kgd1, active compounds read low 0.995 | locus YIR030C, strain dcg1, active compounds read low 0.996 | locus YJL092W, strain hpr5, active compounds read low 0.989 | locus YJL095W, strain BCK1 (second series), active compounds read low 0.967 | locus YJL095W, strain BCK1, active compounds read low 1.01 and 1.06 | locus YJL115W, strain asf1, active compounds read low 0.969 | locus YJL129C, strain trk1, active compounds read low 0.914 | locus YJL134W, strain LCB3, active compounds read low 1.01 | locus YJL154C, strain vps35, active compounds read low 0.973 | locus YJL164C, strain tpk1, active compounds read low 0.98 | locus YJL166W, strain qcr8, active compounds read low 0.987 | locus YJL168C, strain set2, active compounds read low 0.992 | locus YJL187C, strain SWE1 (second series), active compounds read low 1.01 | locus YJR043C, strain POL32, active compounds read low 0.986
